# According to PubChem BioAssay AID2501 (Southern Research Specialized Biocontainment Screening …, 2010):
# Among all 2,200 compounds or so, about 1,200 (55%) were called active. The limit is not given here; nearly all actives have IC50 up to about 92 µM. So high a share suggests a set chosen from earlier hits. Some of the results follow.
# Assay: counter assay for TAg ATPase ADP read-out – biochemical, ADP-Hunter, fluorescence, counter-screen (AID 2501);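 also: purified T antigen ATPase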
# Conditions: series mostly up to 100 µM
row,SMILES,IC50
1,COC(=O)CSc1nnc(CNc2ccc(OC)cc2)n1C,19.3 µM (active)
2,CN1CCc2cccc3c2[C@@H]1Cc1ccc(O)c(O)c1-3,inactive
3,O=[N+]([O-])c1ccc(-[n+]2ccc3ccccc3c2)c([N+](=O)[O-])c1,inactive
4,COc1cc(N2C(=O)C=CC2=O)c(OC)cc1Cl,inactive
5,CCc1cc(N2CCOCC2)cc2c1[nH]c1ccccc12,6.15 µM (active)
6,Cc1ccc(S(=O)(=O)Nc2nc(C)cc(N/N=C/c3ccc(O)cc3)n2)cc1,8.77 µM (active)
7,O=C1Nc2ccccc2/C1=N\N=C\c1ccc(O)c(O)c1,8.1 µM (active)
8,CCOc1ccccc1NC(=S)N1CCN(c2ccc(O)cc2)CC1,6.75 µM (active)
9,Cn1c(=O)oc2cc(S(=O)(=O)Nc3ccc(O)cc3)ccc21,3.81 µM (active)
10,Cn1cccc1/C=N/N1CCN(Cc2ccccc2)CC1,21 µM (active)
11,Cc1ccc(-c2cc(-c3ccco3)c(C#N)c(=O)[nH]2)cc1,inactive
12,COc1cc(/C=C/C(=O)c2ccc([N+](=O)[O-])o2)ccc1O,5.19 µM (active)
13,C[C@]12CC[C@@H]3c4cc(O)c(O)cc4CC[C@H]3[C@@H]1CC[C@@H]2O,inactive
14,Cc1cc(/C=C2\SC(=S)NC2=O)c(C)n1-c1cccc(O)c1,inactive
15,CCOC(=O)NNc1ccc2nonc2c1[N+](=O)[O-],inactive
16,OCC1CCCN(C(=S)Nc2ccc(Nc3ccccc3)cc2)C1 (centres undefined),3.07 µM (active)
17,CSC1=NSC2=NC(=O)/C(=C\c3coc4ccccc4c3=O)C(=N)N12,inactive
18,COc1cc(O)ccc1C(=O)CCc1ccc(O)cc1,6.75 µM (active)
19,CCOc1cc(/C=C2\C(=N)N3N=CSC3=NC2=O)ccc1OS(=O)(=O)c1ccccc1,inactive
20,CN(C)c1nn(C(=O)Nc2ccc(Cl)cc2Cl)cc1-c1ccccc1,14.8 µM (active)
21,N#C/C(=C\c1coc2ccc(O)cc2c1=O)C(=O)Nc1nc2ccccc2s1,80.4 µM (active)
22,Cc1cc(O)ccc1N/C=C1\CCCC1=O,10.2 µM (active)
23,O=c1oc2cc(O)ccc2s1,11.8 µM (active)
24,CCOc1cc(/C=N/NC(=O)N/N=C/c2ccc(O)c(OCC)c2)ccc1O,2.03 µM (active)
25,O=C(c1cc(F)ccc1F)C1CCCN(C(=O)c2ccc(F)cc2Cl)C1 (centres undefined),inactive

row,SMILES,IC50
1,COc1ccc(O)c(C(=O)C2c3ccccc3C(=O)N2c2ccc(C)cc2)c1 (centres undefined),inactive
2,COc1cc(C(c2c(C)[nH][nH]c2=O)c2c(C)[nH][nH]c2=O)ccc1OC(C)C,69 µM (active)
3,O=[N+]([O-])c1cc(CN2CCCC2)c2cccnc2c1O,inactive
4,CCOC(=O)N1CCN(C(=O)c2ccc3c(SCC(=O)O)c4c(nc3c2)CCCC4)CC1,inactive
5,CCS(=O)(=O)C1=NN2C(=N)/C(=C\c3ccc(OC(=O)c4ccco4)c(OC)c3)C(=O)N=C2S1,54.2 µM (active)
6,O=C(CN1CCN(c2ccc(O)cc2)CC1)Nc1ccc2c(c1)OCCO2,6.55 µM (active)
7,Cc1cc(Cl)ccc1OCCn1cncn1,inactive
8,O=C(OCn1nnc2ccccc2c1=O)c1ccc(O)cc1,inactive
9,CN(C)c1ccc(NC(=O)CSc2nc3c(c(=O)[nH]2)CCCC3)cc1,2.47 µM (active)
10,COC(=O)CN(c1ccccc1F)S(=O)(=O)c1ccccc1,inactive
11,CNc1nc(-c2ccccc2)[n+](-c2ccc(C)cc2)s1,18.6 µM (active)
12,C/C(Cl)=C\Cn1c(N2CCCC2)nc2c1c(=O)[nH]c(=O)n2C,inactive
13,COCCCOc1ccnc(CS(=O)c2nc3ccccc3[nH]2)c1C (centres undefined),inactive
14,Cc1cc([N+](=O)[O-])nn1CC(=O)NCc1ccccc1,inactive
15,C=Cc1ccc2c(c1)OCCOCCOCCOCCOCCO2,inactive
16,COc1ccc(N2C(=S)NC3c4cc(Cl)ccc4OC2(C)C3C(=O)N(C)C)cc1 (centres undefined),inactive
17,CCCCC(=O)OCC(=O)c1[nH]c(C)c(C(=O)OCC)c1C,inactive
18,COc1ccc(-c2c(C)nn3c(-c4ccccc4)cc(C)nc23)cc1,inactive
19,COc1ccc(C)cc1NC(=O)COC(=O)c1ccc([N+](=O)[O-])o1,inactive
20,COc1cc(C2OCC3C(c4ccc(OC5OC(CO)C(O)C(O)C5O)c(OC)c4)OCC23)ccc1O (centres undefined),8.74 µM (active)
21,COc1ccc(N=Cc2c[nH][nH]c2=O)cc1,9.97 µM (active)
22,Cc1ccc2nsnc2c1NS(=O)(=O)c1c(C)ccc2nsnc12,inactive
23,S=c1[nH]nc(-c2cc(-c3ccco3)[nH]n2)n1-c1ccccc1Cl,6.42 µM (active)
24,CCN(CC)c1ccc(NC(=O)c2cccnc2)c(C)c1,6.37 µM (active)
25,CC(C)CC1=NN2C(=N)/C(=C\c3coc4ccccc4c3=O)C(=O)N=C2S1,inactive

row,SMILES,IC50
1,COC(=O)C1=C(O)/C(=C\c2ccc(CNS(=O)(=O)c3ccccc3)o2)N=C1C,inactive
2,COc1cccc(C(c2sc3nc(C)nn3c2O)N2CCN(c3ccccc3F)CC2)c1 (centres undefined),inactive
3,O=S(=O)(Nc1c(O)ccc2ccccc12)c1ccccc1,inactive
4,O=C1CCCN1CCCNC(=S)Nc1ccc(Nc2ccccc2)cc1,6.41 µM (active)
5,CCOc1cc(CNc2ccc(N3CCN(C(C)=O)CC3)cc2)cc(Br)c1OC,5.42 µM (active)
6,CCCc1nc2ccccc2c(=O)n1/N=C/c1ccc(O)c(O)c1,10.5 µM (active)
7,CC(=O)O[C@H]1C[C@@]2(C)[C@@H](C[C@@H](O)[C@H]3[C@@]4(C)CC[C@@H](O)[C@@H](C)C4CC[C@@]32C)/C1=C(\CCC=C(C)C)C(=O)O (some centres undefined),inactive
8,COc1cc(/C=N/NC(=O)CCc2c(C)n[nH]c2C)ccc1O,4.69 µM (active)
9,Oc1ccc(-c2csc(Nc3cccc4ccccc34)n2)cc1O,23.6 µM (active)
10,Cc1nnc(Nc2ccc(O)cc2)[nH]c1=O,3.89 µM (active)
11,CC(C)(C)c1cc(C(=O)N/N=C/c2ccc(O)cc2)n(-c2ccccc2)n1,61.4 µM (active)
12,O=C(O)c1cc(S(=O)(=O)O)cc(Nc2c3ccccc3nc3ccccc23)c1O,14.7 µM (active)
13,COc1ccc(-c2cc(=O)oc3c(O)c(O)ccc23)cc1,8.96 µM (active)
14,Oc1ccc(Nc2nc(NCC3CCCO3)c3ccccc3n2)cc1 (centres undefined),5.81 µM (active)
15,O=C(O)c1ccc(COc2ccccc2C=C2C(=O)c3ccccc3C2=O)cc1,inactive
16,C#CCOCCOCCOCCNc1nc(N2CCN(C(=O)CCCCCCCCCCNC(=O)[C@H](CCCCN)n3cc(C[C@@H](C)CC)nn3)CC2)nc(N2CCN(C(=O)CCCCCCCCCCNC(=O)[C@H](CCCCN)n3cc(C[C@@H](C)CC)nn3)CC2)n1,inactive
17,COc1ccc(NC(=S)N/N=C/c2ccc(F)c(F)c2)cc1,23.4 µM (active)
18,O=C(NCC1CCCO1)c1ccc2c(c1)N(Cc1ccc(F)cc1)CCS2 (centres undefined),inactive
19,Nc1ccc2nc(-c3cccs3)[nH]c2c1,3.65 µM (active)
20,CCn1c(Cc2ccccc2)nnc1SCC(=O)Nc1ccc(N2CCOCC2)c(Cl)c1,inactive
21,COc1ccccc1NC(=O)COc1ccc(/C=N/n2cnnc2)cc1OC,inactive
22,O=c1oc2ccccc2c2oc3cc(O)c(O)cc3c12,8.13 µM (active)
23,Cc1cc(C)nc(Nc2ccc(O)cc2)n1,3.35 µM (active)
24,Cc1cccc(C)c1NC(=O)C(c1ccc([N+](=O)[O-])cc1)N(C)C(=O)c1ccccn1 (centres undefined),inactive
25,O=C(Nc1ccc2nc(-c3ccco3)c(-c3ccco3)nc2c1)NC1CC1,inactive

row,SMILES,IC50
1,OC(COc1ccc2cc(Br)ccc2c1)CN1CCCC1 (centres undefined),inactive
2,CCCn1cnc2cc(NCc3cccc(OC)c3O)ccc21,4.87 µM (active)
3,CC(C)c1ccc(S(=O)(=O)N2CCN(CCC(=O)Nc3ccc(N(C)C)cc3)CC2)cc1,12 µM (active)
4,COc1ccc(Nc2ccc(Cl)cc2)c(C(=O)O)c1,9.23 µM (active)
5,Nc1ccc(-c2nc3c(Cl)cc(N)cc3[nH]2)cc1,4.91 µM (active)
6,COc1cc(/C=N/NC(=O)CC2C(=O)NN=C2C)ccc1O (centres undefined),5.63 µM (active)
7,Cc1c(C=NCCOCc2ccccc2)cnn1C,inactive
8,Oc1ccc(N2CCN(C(c3ccncc3)c3nnnn3C3CCCC3)CC2)cc1 (centres undefined),3.39 µM (active)
9,O=C(O)c1ccc(-c2ccc(O)c(F)c2)cc1,7.49 µM (active)
10,CCOc1ccc(C(=O)N(Cc2ccc(OC)cc2)Cc2cc3cc(OC)ccc3[nH]c2=O)cc1,inactive
11,CN(C)c1ccc(Nc2cc(Cl)ncn2)cc1,9.79 µM (active)
12,Cc1ccc(NC(=O)CN2C(=O)N/C(=C/c3cccn3-c3ccc(C(=O)O)cc3)C2=O)cc1,inactive
13,COc1ccc(C2=CC3=C(Br)C(=O)C(C)(OC(=O)c4ccco4)C(=O)C3=CO2)cc1 (centres undefined),inactive
14,O=C(CCO)c1ccc(O)cc1,inactive
15,Oc1ccc(CCNc2c3ccccc3nc3ccccc23)cc1O,6.72 µM (active)
16,CCN(CC)S(=O)(=O)c1ccc(N/N=C/c2ccc(O)cc2)nc1,4.57 µM (active)
17,Cc1c(C(=O)Oc2ccc(-c3cnc4ccccc4n3)cc2)cccc1[N+](=O)[O-],inactive
18,CCOc1cccc(=O)c2c(C)n(Cc3ccco3)c(C)c12,inactive
19,CCc1cc(=O)oc2cc(OCC(N)=O)c(Cl)cc12,inactive
20,CCOC(=O)c1c(NC(=O)/C=C/C(=O)O)sc(C)c1-c1ccc(C(C)(C)C)cc1,inactive
21,CCn1c(=O)n(CC)c2cc(N)ccc21,4.09 µM (active)
22,Nc1ccc(OCC(O)C[n+]2ccc(CCS(=O)(=O)[O-])cc2)cc1 (centres undefined),4.65 µM (active)
23,CC(=O)N(C1=C(Cl)C(=O)c2ccccc2C1=O)c1ccc(C(=O)O)cc1,inactive
24,CN(C)CCNC(=O)C(=O)Nc1ccc2c(c1)N(S(=O)(=O)c1cccs1)CCC2,inactive
